Data reported in PubChem BioAssay (EPA / NIEHS).
Several values for one entry are separate records, joined by “and”; a condition that tells them apart may be missing. Equal values may be shown once. Where a structure was tested more than once in an assay, its records may differ in their call. Activity calls are given as the source filed them. How the source made its calls: active means hit-call score of the fitted dose curve at least 0.9, where 1 is the maximum; inactive means score below 0.9.

Test: ATG_SREBP_CIS: Attagene CIS-FACTORIAL HepG2 Assay for human Sterol Regulatory Element Binding (SREBP) (AID 2282962)
Conditions: HepG2 Attagene cis-factorial SREBP reporter, mRNA; actives raise or lower the signal
Procedure: ATG_CIS is a cell-based, multiplexed-readout assay that uses HepG2, a human liver cell line, with measurements taken at 24 hours after chemical dosing in a 24-well plate.ATG_SREBP_CIS is one of 52 assay component(s) measured or calculated from the ATG_CIS assay. It is designed to make measurements of mRNA induction, a form of inducible reporter, as detected with fluorescence intensity signals by Reverse transcription polymerase chain reaction (RT-PCR) and Capillary electrophoresis technology.Data from the assay component ATG_SREBP_CIS was analyzed into 1 assay endpoint. This assay endpoint, ATG_SREBP_CIS, was analyzed with bidirectional fitting relative to DMSO as the negative control and baseline of activity. Using a type of inducible reporter, measures of mRNA for gain or loss-of-signal activity can be used to understand the reporter gene at the transcription factor-level as they relate to the gene SREBF1. Furthermore, this assay endpoint can be referred to as a primary readout, because this assay has produced multiple assay endpoints where this one serves a reporter gene function. To generalize the intended target to other relatable targets, this assay endpoint is annotated to the dna binding intended target family, where the subfamily is basic helix-loop-helix leucine zipper.
Human liver HepG2 cells are transiently transfected with multiple reporter transcription units (MRTUs) in 6-well plates using FuGene 6 reagent (Roche; 3 ml FuGene/1 mg DNA). The MRTU constructs are regulated by a cis-regulating element (promoter). […] A major difference between the CIS and TRANS system is that in CIS activities of endogenous TFs are measured, whereas the TRANS assay evaluates changes in activities of exogenous, chimeric NR-Gal4 proteins. […] At the end of 24 hour incubation, total RNA was isolated using TriZol reagent (Invitrogen). The isolated RNA is then reverse-transcribed using oligo(dT) primer and Mo-MLV reverse transcriptase (Invitrogen) with DNAse I (Ambion) treatment for 30 min. The one-tenth of the produced cDNA was amplified by PCR using Taq DNA polymerase (Invitrogen) and two reporter sequence-specific primers. The PCR products were fluorescently labeled by primer extension with 6-arboxyfluorescein (6-FAM) 5'-labeled reporter sequence-specific primer (2 min at 95 C, 20 s at 68 C and 10 min at 72 C) and these products were digested with 5U of HpaI (New England Biolabs) for 2h at 37 C. The fragments were purified using Qiaquick PCR columns (Qiagen), analyzed on an ABI 3130xL genetic analyzer (Applied Biosystems) with peak positions identified by using a set of X-rhodamine (ROX)-labeled MapMarker1000 molecular weight standards (BioVentures). The raw capillary electrophoresis data was processed using Attagraph software (Attagene).

Row | Compound | outcome | AC50
1 | Brc1ccc(Oc2ccc(Br)cc2Br)cc1 | inactive | 
2 | O=C1OC(=O)C(F)(F)C1(F)F | inactive | 
3 | C=CC(=O)OCC(CO)(COCC(COC(=O)C=C)(COC(=O)C=C)COC(=O)C=C)COC(=O)C=C |  | 2.85 µM (active)
4 | CC(=O)Nc1ccc(O)cc1 | inactive | 
5 | CCCCCCCCC1CCC(=O)O1 (stereo not given) | inactive | 
6 | FC(F)(F)C(F)(F)C(F)(F)Br | inactive | 
7 | O=C1OC2(c3ccccc31)c1cc(I)c(O)c(I)c1Oc1c2cc(I)c(O)c1I | inactive | 
8 | O=C(c1ccccc1)c1ccccc1 | inactive | 
9 | COC(O)c1ccccc1 (stereo not given) | inactive | 
10 | CC(C)(C)c1ccc(O)c(O)c1 | inactive | 57.1 µM (active)
11 | CN(C)CCOC(c1ccccc1)c1ccccc1 |  | 45.5 µM (active)
12 | O=C(O)C(F)(F)OC(F)(F)C(F)(F)OC(F)(F)C(F)(F)OC(F)(F)C(F)(F)C(F)(F)C(F)(F)F | inactive | 
13 | Cc1ccccc1OCC(=O)O | inactive | 
14 | CCCC=O | inactive | 
15 | Nc1ccn([C@@H]2O[C@H](CO)[C@@H](O)C2O)c(=O)n1 (stereo not given in full) | inactive | 
16 | CC1CCC(C(=O)O)CC1 (stereo not given) | inactive | 
17 | Clc1ccc2c(Cl)ccnc2c1 | inactive | 
18 | CC(C)(C)C1CCCCC1O (stereo not given) | inactive | 
19 | NS(=O)(=O)O | inactive | 

Row | Compound | outcome | AC50
20 | N=C(N)c1ccc(OCCCCCOc2ccc(C(=N)N)cc2)cc1 | inactive | 
21 | Cc1cccc2c1ccc1ccccc12 | inactive | 
22 | NNC(=O)CCCCC(=O)NN | inactive | 
23 | CCO[Si](C)(C)OCC | inactive | 
24 | Nc1ccc(O)c(C(=O)O)c1 | inactive | 
25 | Cc1cc(C(=C2C=CC(=Nc3ccc(S(=O)(=O)O)cc3)C=C2)c2ccc(Nc3ccc(S(=O)(=O)O)cc3)cc2)cc(S(=O)(=O)O)c1N | inactive | 
26 | Cc1cc(C(C)(C)C)c(O)c(C(C)(C)C)c1 |  | 33.4 µM (active) and 60 µM (active)
27 | CCCCCCCCCCCCOC(=O)c1cc(O)c(O)c(O)c1 |  | 2.85 µM (active)
28 | CCOC(C)=O | inactive | 
29 | c1ccc(CNc2ncnc3c2ncn3C2CCCCO2)cc1 (stereo not given) | inactive | 
30 | COCN(COC)c1nc(N(COC)COC)nc(N(COC)COC)n1 | inactive | 
31 | C=CCOCC(CO)(CO)CO | inactive | 
32 | O=C(O)CN(CCCN(CC(=O)O)CC(=O)O)CC(=O)O | inactive | 
33 | O=C(c1cc(O)c(O)c(O)c1)c1ccc(O)c(O)c1O | inactive | 
34 | CCOC(OCC)C(=O)c1ccccc1 | inactive | 
35 | Cc1ccccc1C(OCCN(C)C)c1ccccc1 (stereo not given) | inactive | 48.6 µM (active)
36 | CCOC(=O)c1nc(C(Cl)(Cl)Cl)n(-c2ccc(Cl)cc2Cl)n1 |  | 27.7 µM (active)
37 | CCC(=O)C=Cc1ccc(OC)cc1 | inactive | 
38 | O=C1c2ccccc2C(=O)c2c(O)c(O)cc(O)c21 | inactive | 
